Screens as filed in PubChem BioAssay.
A selection: hits, their analogues and other compounds. The true share with any hit is near 0.34%.
Vif-A3F inh: blocks the Vif interaction with APOBEC3F; 390,000 compounds, 0.2% hits; Potency, µM (highest dose often 46.1 µM), without a hit: at the top dose activity, negative = active; HeLa A3F-eYFP + Vif (tagged APOBEC3F with the HIV-1 protein that degrades it), YFP fluorescence increase; further: % of control where 0% means no effect; nearly all actives have a fitted effect of over 65% in size
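Fluorescence increase (Ex 488/Em 500-530) after overnight compound treatment at 37 deg C flags inhibition of Vif-driven A3F-eYFP loss in stable HeLa A3F-eYFP/Vif cells seeded overnight beforehand.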
Vif-APOBEC3G blk: inhibitors of Vif-APOBEC3G interaction. 410,000 compounds, 0.076% hits. AID 602310. HeLa A3G-eYFP + Vif (tagged APOBEC3G with the HIV-1 protein that degrades it), YFP fluorescence, overnight. Q9HC16. Potency, µM (highest dose often 46.1 µM), for inactives: at the highest dose activity, negative = active, actives largely listed as inhibitors; further: on the % scale 0 is the no-effect control and ±100 the full control effect; nearly all actives have a fitted effect of over 60% in size
Target sequence (Q9HC16 whole entry, looked up): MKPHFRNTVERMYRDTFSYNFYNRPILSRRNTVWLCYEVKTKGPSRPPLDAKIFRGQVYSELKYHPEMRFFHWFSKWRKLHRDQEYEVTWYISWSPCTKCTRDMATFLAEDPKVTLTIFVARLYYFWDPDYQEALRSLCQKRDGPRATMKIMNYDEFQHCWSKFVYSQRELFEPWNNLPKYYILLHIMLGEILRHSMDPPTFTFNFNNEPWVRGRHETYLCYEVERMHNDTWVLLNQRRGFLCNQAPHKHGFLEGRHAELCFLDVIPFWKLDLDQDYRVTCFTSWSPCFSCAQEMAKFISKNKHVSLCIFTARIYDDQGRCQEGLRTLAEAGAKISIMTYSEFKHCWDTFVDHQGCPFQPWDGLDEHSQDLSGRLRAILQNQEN
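Read-out is eYFP fluorescence (Ex 488/Em 500-530) from Vif-expressing HeLa A3G-eYFP cells; more signal means A3G escaped Vif-mediated degradation. Cells plated overnight, compound pinned in, incubated overnight at 37 deg C.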
Epigenetic derep: regulators of epigenetic silencing causing reporter derepression in mouse cells. murine LDR cells, GFP reporter derepression, 30 h. 280,000 compounds, 0.2% hits. AID 1865. Potency, µM (highest dose often 53.9 µM), for inactives: at the highest dose GFP activation, usual class: activators; further: % of control where 0% means no effect; nearly all actives have a fitted effect of over 60% in size
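GFP-positive cell count by laser-scanning cytometry (objects 20–120 um) after 30 h, 37 C compound exposure of murine LDR cells; reporter is CMV-GFP integrated at a silenced locus, inducible by HDAC or DNMT inhibitors.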
The depositor's hits bear a star; ? = inconclusive; / = no result given. The call rests on the fitted dose curve; in most records, active means well fitted curve in the direction sought with a large enough effect; inconclusive means small, poorly fitted or top-dose-only effect, or another doubt; inactive means no such curve, though single readings can be large; an effect the other way counts as inactive or inconclusive. Potency means the concentration at half of the fitted maximal effect.

SMILES	Vif-A3F inh	Vif-APOBEC3G blk	Epigenetic derep
CCC(=O)Nc1ccc(CC)cc1-c1nc2ccccc2n(CC(=O)Nc2cccc(Cl)c2)c1=O	-2%	-7%	-1%
Cc1csc2nc(COC(=O)c3cccc(NC(=O)COc4ccccc4Cl)c3)cc(=O)n12	1%	1%	?
Cc1ccc(CN(Cc2ccco2)C(=O)c2ccccc2Br)o1	5%	-2%	-2%
CCCCCCCCCCCCCCCCCCN(CCCCCCCCCCCCCCCCCC)c1ccc(/C=C/c2ccc(C=O)cc2)cc1	/	1%	/
O=c1[nH]c2ccc([N+](=O)[O-])cc2nc1/C=C(\O)c1ccccc1	?	-4%	6.3µM*
CCN(CC)CCCC(C)Nc1cc(/C=C/c2ccccc2Cl)nc2cc(Cl)ccc12 (stereo not given)	/	5%	/
CC[N+](C)(C(=O)O)/C(=C\c1ccccc1)c1ccnc2ccccc12 (stereo not given)	/	11µM*	/
Oc1cccc(/C=N/n2c(C3CCCCC3)n[nH]c2=S)c1	-5%	-2%	/
Cc1ccc(C2CC(=O)N(Cc3ccc(F)cc3)c3c2c(C)nn3-c2nc(C)cc(C)n2)cc1 (stereo not given)	1%	-5%	2%
C[N+](C)(C)CCC(=O)N1C/C(=C/c2ccccc2)C(=O)/C(=C\c2ccccc2)C1	?	7.9µM*	/
COc1ccc(-c2cc(NC=O)c3ncc(-c4ccc(OC)c(OC)c4)n3c2)c(OC)c1	/	-32%	/
S=C(NCc1ccco1)Nc1ccccn1	?	6%	0%
CCOC(=O)c1c(C)[nH]c(C)c1S(=O)(=O)N(C)CC(=O)N1CCN(c2cccc(Cl)c2)CC1	-8%	2%	-1%
Cc1nonc1NC(=O)CSc1nc2c(C)cccc2cc1C#N	7.9µM*	?	16µM*
Fc1ccc2nc3[nH]c4ccccc4c3nc2c1	?	1.4µM*	-1%
C(=C\c1nccc2ccccc12)/c1ccc(N2CCOCC2)cc1	/	-19%	/
COc1cccc(/C=N/NC(=O)c2cc3c(OC)c(OC)ccc3[nH]2)c1OC	5%	4µM*	-1%
CCN(CC)CCNC(=O)C1CCN(c2cc(C)nc3c(-c4ccc(Cl)cc4)c(C)nn23)CC1	2%	2%	-1%
COc1ccccc1/C=N/NC(=O)c1cc2c(OC)c(OC)ccc2[nH]1	0%	?	/
COc1cc(-c2noc(-c3ccc(NCC4CCCO4)c([N+](=O)[O-])c3)n2)cc(OC)c1OC (stereo not given)	6%	3%	-3%
CCOC(=O)c1cc(-c2ccccc2)sc1NC(=O)C(C)(C)C	-2%	0%	0%
c1cc2c3c(c1)CCC[N+]3(C1CCCCC1)CCC2	/	6%	/
CCOc1ccc(-c2cc(C(F)(F)F)c(C#N)c(SCC(=O)Nc3ccccc3)n2)cc1	?	13µM*	?
Cc1ccc(NC(=O)c2ccc(NCc3ccco3)c([N+](=O)[O-])c2)cc1Cl	8.9µM*	?	-1%
NC(=O)c1sc2nc3c(c(-c4ccco4)c2c1N)CCCC3	-7%	4%	-1%
SMILES	Vif-A3F inh	Vif-APOBEC3G blk	Epigenetic derep
O=C(NC(=S)N1CCN(C2CCCCC2)CC1)c1ccccc1	22µM*	4%	-1%
CCCC[n+]1ccn(-c2nc3ccccc3nc2[N-]S(=O)(=O)c2ccccc2)c1	-6%	1%	0%
CCCCNC(=O)CSc1nnc(C)c2c(C)n(-c3ccccc3)nc12	4%	-13%	7%
N#Cc1nc(-c2ccc(COc3ccccc3)o2)oc1NCc1ccccc1	-15%	-6%	2%
CN1[C@@H]2CC[C@@H]1CC(OC(=O)[C@H](CO)c1ccccc1)C2 (stereo not given in full)	/	/	1%
N#CC1=C(N)Oc2cc(N)ccc2C1c1ccc(F)cc1 (stereo not given)	-8%	?	1%
O=C(/C=C/c1ccc([N+](=O)[O-])s1)N1CCCC1	1%	-20%	-1%
CCCN1C(=O)/C(=C/C=C2\N(CC)c3ccccc3C2(C)C)SC1=S	?	?	3.2µM*
CCOC(=O)c1cc(OCc2csc(-c3ccccc3)n2)cc(C(=O)OCC)c1	/	-2%	/
COCCn1c(SCC(=O)c2c[nH]c3ccccc23)nnc1-c1ccncc1	-6%	0%	0%
Cc1ccc(-c2nc3cc(C(C)C)ccc3o2)cc1NC(=O)c1cc([N+](=O)[O-])ccc1N1CCOCC1	6%	-3%	-1%
O=C1C(=Cc2cccn2-c2ccc(O)cc2)C(=O)c2ccccc21	?	-7%	22µM*
CCOC(=O)c1c(NC(=O)c2ccc(S(=O)(=O)N3CCC(C)CC3)cc2)sc2c1CCN(C)C2	10µM*	?	?
O=C(Nc1ccc(S(=O)(=O)Nc2nccs2)cc1)c1cccc(N2C(=O)c3ccccc3C2=O)c1	2%	1%	-1%
Cn1c(/C=C/c2ccccc2)nc2ccccc2c1=O	4%	-10%	/
CCOc1cc(-c2ccc3c(c2)OCO3)cc(=[O+]CC)c2c(C)oc(C)c12	/	-6%	/
O=C(CN1C(=O)S/C(=C/c2cccn2-c2ccc(O)cc2)C1=O)N1CCCC1	0%	-9%	/
